Screening results deposited in PubChem by National Center for Advancing Translational Sciences (NCATS).
LMNA splice mod – changes lamin A minigene splicing in HeLa cells | 200,000 tested, 0.01% active | HeLa LMNA splicing GFP/RFP minigene ratio, 48 h | Potency, µM (doses to about 46.1 µM), inactives show at the top dose ratio change, negative = inhibition, usual class: inhibitors | AID 1487; active = well fitted inhibition curve with a large enough effect in the signal ratio, with a control signal flat, not every such curve was filed as active; inconclusive = small, poorly fitted or top-dose-only effect, or effect the other way, or a change in a side signal; the % refers to the signal ratio; note: potency is the fitted concentration of half-maximal effect
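S3 HeLa stable clones carrying a lamin A-EGFP splicing minigene plus DsRed2 were seeded at 600 cells/well in Opti-MEM with 2% FBS, pin-dosed and incubated 48 h at 37°C. Acumen cytometry (488 nm) gave the GFP/RFP total-intensity ratio.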
KinaseGlo FLuc – Kinase-Glo luciferase inhibition (counter-screen). Q27757. Kinase-Glo luciferase, ATP luminescence, 8 min. Potency, µM (doses to about 38.3 µM), inactives show top-dose activity change, negative = inhibition, most hits filed as inhibitors. 200,000 tested, 0.28% active; active = well fitted inhibition curve with a large enough effect; inconclusive = small, poorly fitted or top-dose-only effect; note: potency is the fitted concentration of half-maximal effect; nearly all actives have a fitted effect of over 60% in size
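Luminescence was the read-out, taken after 8-minute incubation at ambient temperature. Luciferase turned over luciferin with 10 uM ATP in imidazole pH 7.2 buffer containing KCl, MgCl2, Tween 20 and BSA.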
PNC inhibitor – inhibitors of perinucleolar compartment assembly. AID 2417. PC3M PTB-GFP, PNC prevalence imaging, 16 h; hits give low values. activity change (PNC), negative = inhibition, % at 10 µM. 140,000 tested, 3.1% active;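 active = readout at or below -70, meaning at least 70% loss of cells showing the perinucleolar compartment, a nuclear body marking cancer cells; inconclusive = readout between -30 and a set limit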;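 note: plate controls were DMSO wells for no effect and camptothecin positive control wells for full effect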
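PC3M cells stably expressing PTB-GFP, 750–1000 cells/well, treated 16 h at 37 °C with compound (23 nl of library stock), in duplicate. After paraformaldehyde fixation and Hoechst stain, imaged at 20x; PNC prevalence scored by image analysis.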
ALDH1A1 inh – ALDH1A1 (human) enzyme inhibition. P00352. Potency, µM (top dose mostly 75.3 µM), for inactives: top-dose activity, negative = inhibition, most hits filed as inhibitors. 220,000 tested, 7.3% active. AID 1030. Purified ALDH1A1, NADH fluorescence, propionaldehyde substrate;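 note: potency is the fitted concentration of half-maximal effect; plate controls were no enzyme wells and a reference inhibitor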
Target sequence (P00352 whole entry, looked up): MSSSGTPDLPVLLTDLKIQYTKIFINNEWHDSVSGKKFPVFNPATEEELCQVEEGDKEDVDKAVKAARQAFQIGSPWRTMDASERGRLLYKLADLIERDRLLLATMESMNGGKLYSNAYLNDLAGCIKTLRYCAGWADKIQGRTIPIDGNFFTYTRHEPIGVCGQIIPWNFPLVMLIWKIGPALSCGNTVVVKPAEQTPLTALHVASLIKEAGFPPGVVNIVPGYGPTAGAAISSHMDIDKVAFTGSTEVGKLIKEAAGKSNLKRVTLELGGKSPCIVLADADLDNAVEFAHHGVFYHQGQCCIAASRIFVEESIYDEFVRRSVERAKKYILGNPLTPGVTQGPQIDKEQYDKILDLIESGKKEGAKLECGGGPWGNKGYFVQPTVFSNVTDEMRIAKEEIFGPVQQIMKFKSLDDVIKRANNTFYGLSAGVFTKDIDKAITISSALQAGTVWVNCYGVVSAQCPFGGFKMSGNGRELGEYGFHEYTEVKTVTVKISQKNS
IMPase inh – cell-permeable inhibitors of inositol monophosphatase (IMPase); P97697; CHO-M1 cells, IP1 accumulation, HTRF TR-FRET ratio; inhibition (IP1 accumulation), % at 46.1 µM; 120,000 tested, under 10 active; AID 901; active = well fitted curve in the direction sought with a large enough effect in the signal ratio, not every such curve was filed as active; inconclusive = small, poorly fitted or top-dose-only effect, or a change in a side signal; inactive = no such curve, though single readings can be large or run the other way; the % refers to the signal ratio;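 note: cells stimulated with carbachol in lithium chloride buffer; plate controls were DMSO basal wells for no effect and reference inhibitor wells for full effect; higher means more IMPase inhibition seen as more IP1 and lower FRET ratio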
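CHO-M1 cells (CHO stably expressing M1 receptor), compound up to 46 uM final, stimulated with carbachol (50 uM as added) in buffer with 50mM LiCl, pH 7.4, 30 min at 37C. Cytosolic IP1 read by TR-FRET; AC50 from Hill fits.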
HPGD inh – blocks human HPGD enzyme activity. P15428. purified HPGD, NADH fluorescence kinetic, PGE2 substrate. Potency, µM, without a hit: at the highest dose activity change, negative = inhibition, most hits filed as inhibitors. 150,000 tested, 4.3% active. AID 894; note: potency is the fitted concentration of half-maximal effect
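NADH formation kinetics: reaction with 30 uM PGE2 and 1 mM NAD+ (final), 20 nM enzyme, Tris-HCl pH 8 with Tween 20, after 15 min compound preincubation at room temperature. Fluorescence change, last versus first of five reads.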
Active calls of the source: *; ? = inconclusive; nt = no result shown; [ ] = dose if it differs, or a comment. Rows were chosen to be rich in hits. Some 10% of all compounds tested hit in one or more screens of this group. Unless noted, calls come from the whole dose curve; as a rule, active = well fitted inhibition curve with a large enough effect (not every such curve was filed as active); inconclusive = small, poorly fitted or top-dose-only effect, or another doubt; inactive = no such curve, though single readings can be large or run the other way. Unless noted, % is set by controls: 0 for no effect and ±100 for the full control effect.

SMILES	LMNA splice mod	KinaseGlo FLuc	PNC inhibitor	ALDH1A1 inh	IMPase inh	HPGD inh
Cc1[nH]n(-c2ccccc2)c(=O)c1C(c1ccc([N+](=O)[O-])cc1)c1c(C)[nH]n(-c2ccccc2)c1=O	?	-7.3%	-1.8	12.6µM*	8.1	28.2µM*
COc1cc2c3cc1Oc1cc(ccc1O)C[C@@H]1c4c(cc(OC)c(O)c4Oc4ccc(cc4)C[C@H]3N(C)CC2)CCN1C	4.3%	11.4%	-97.1*	-3.2%	nt	-10.4%
CC[C@@H](CO)NC(=O)[C@H]1C=C2c3cccc4c3c(cn4C)C[C@H]2N(C)C1	-13.4%	-3.5%	nt	?	-3.2	?
N[C@@]1(C(=O)O)CC[C@H](C(=O)O)C1	nt	-1.7%	nt	-8.6%	6.4	2.8%
CCN=C=NCCCN(C)C	nt	-3.9%[7.66 µM]	nt	-0.8%[13.5 µM]	nt	-0.1%
N#CC(C#N)=Cc1ccc(-c2ccccc2)o1	?	1.0%	43.3	?	nt	-14.1%
c1nc[nH]n1	nt	nt	nt	1.2%	nt	0.9%
O=c1[nH]c(=O)n(Cc2ccccc2)c(O)c1C=NCCN1CCNCC1	4.9%	-0.2%	7.8	15.8µM*	-4.8	22.4µM*
Cc1cccc(N2C(=O)NC(=O)/C(=C\c3cc(C)n(-c4sc5c(c4C#N)CCCC5)c3C)C2=O)c1C	-3.6%	-2.1%	16.5	0.251µM*	-2.6	3.98µM*
C[C@H](N)c1cccc(Cl)c1Cl	nt	nt	nt	nt	3.6	nt
CCN1CCN(c2ccc(N)cc2)CC1	-13.6%[46 µM]	-2.8%	nt	-12.9%	nt	nt
CC1CCCN(C(=O)c2ccc(N3CC4CC(C3)c3cccc(=O)n3C4)c([N+](=O)[O-])c2)C1 (stereo not drawn)	-14.9%	-1.7%	-116.4*	7.94µM*	nt	17.8µM*
CC(=O)NC(Cc1ccc(N(CCCl)CCCl)cc1)C(=O)O (stereo not drawn)	?	2.9%	212.5	2.9%	-5.2	-12.2%
N#CC(C#N)=Cc1ccc(N2CCCC2)cc1	nt	12.2%	nt	10µM*	nt	nt
CC(C)(C)c1ccc(O)c(C[N+](C)(C)C)c1	nt	-5.1%[7.66 µM]	nt	14.8%[13.5 µM]	nt	-15.6%
Oc1cc(Cl)c(Cl)cc1Cl	nt	nt	nt	-1.8%	nt	5.62µM*
Cc1c2ccncc2c(C)c2c1[nH]c1ccccc12	?	-2.0%	-114.6*	?	-2.1	-16.0%
CCC(=O)O[C@H]1CC[C@H]2[C@@H]3CCC4=CC(=O)CC[C@]4(C)[C@H]3CC[C@]12C	?	-5.5%[17.1 µM]	nt	-9.2%[20.9 µM]	-3.5[20.6 µM]	-5.0%
CN1C(=O)C(=Cc2ccc(-c3cccc(Cl)c3)o2)C(=O)N(C)C1=O	-7.5%	-11.1%	-7.5	?	nt	7.94µM*
CN1CCN(c2ccc(NC(=O)C(C)(C)C)cc2)CC1	-2.1%	0.1%	-12.1	8.0%	3.3	-5.9%
O=C(CN1CCCCC1)c1ccccc1F	?	-4.1%	nt	3.1%	nt	nt
CC(=NCCN1CCOCC1)c1c(O)n(C2CCCCC2)c(=O)[nH]c1=O	?	5.7%	24.4	14.1µM*	2.8	0.3%
CN(C)c1ccc(C=C(C#N)C#N)cc1	-13.8%	-1.0%	?	28.2µM*	2.3	-5.1%
C=CCn1c(O)c(C(CC)=NCCc2ccccc2)c(=O)[nH]c1=O	?	-0.2%	?	-1.0%	3.1	-14.6%
C=CCN1CCc2cccc3c2[C@@H]1Cc1ccc(O)c(O)c1-3	nt	nt	nt	nt	-0.6	nt
SMILES	LMNA splice mod	KinaseGlo FLuc	PNC inhibitor	ALDH1A1 inh	IMPase inh	HPGD inh
CCOC(=O)CSCCOc1ccc(C=C2C(=O)NC(=O)NC2=O)cc1OC	?	-4.1%	nt	12.6µM*	nt	nt
CCc1ccc(/C=C(/C#N)C(N)=S)cc1	?	3.7%	42.0	31.6µM*	nt	31.6µM*
C(=NC1CCCCC1)=NC1CCCCC1	nt	nt	nt	-8.4%	nt	-0.7%
COc1cc(C=C2C(=O)NC(=O)NC2=O)ccc1O	nt	nt	nt	18.9µM*	nt	nt
O=C(CN1CCCCC1)c1ccccc1Cl	-2.5%	0.9%	44.8	12.6µM*	nt	-18.1%
Oc1c(Cl)c(Cl)c(Cl)c(Cl)c1Cl (tested in a mixture with another compound)	nt	-2.9%[7.66 µM]	nt	3.7%[13.5 µM]	nt	nt
